Results filed as inconclusive are left out. A number with no mark means an inactive call. The source made the active and inactive calls. Calls follow the shape of the dose curve; as a rule, active = well fitted inhibition curve with a large enough effect; inconclusive = small, poorly fitted or top-dose-only effect; inactive = flat fitted curve, though single readings scatter.
% is scaled to controls: 0 for no effect and ±100 for the full control effect.

Chain of Calcium and integrin-binding protein 1 (Homo sapiens) (Q99828 whole entry, looked up): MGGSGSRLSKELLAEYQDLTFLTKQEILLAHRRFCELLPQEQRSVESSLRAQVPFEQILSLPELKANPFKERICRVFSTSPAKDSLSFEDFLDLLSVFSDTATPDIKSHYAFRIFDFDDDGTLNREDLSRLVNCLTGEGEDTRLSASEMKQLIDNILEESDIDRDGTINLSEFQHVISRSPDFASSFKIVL

This test concerns the target Calcium and integrin-binding protein 1 (Homo sapiens) (UniProt Q99828). The experiment in a line: Primary qHTS for Identification of Calcium Integrin Binding Protein 1 (CIB1) Competitor (AID 1508620).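 Also: GST tagged CIB1 binding a fluorescein labelled alphaIIb integrin peptide tracer; top concentration of the series differs between compounds.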 Conditions: CIB1-GST / FITC-alphaIIb peptide fluorescence polarization; series mostly up to 114 µM; activity change, negative = inhibition: at the top concentration. The procedure, abridged: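 Fluorescence polarization competition: CIB1-GST (1 uM final) preincubated with compound 15 min at room temperature, then FITC-labeled alphaIIb peptide (100 nM final) added for another 15 min. Polarization read at Ex 480/Em 540.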
A general note: In qHTS, concentration-response curves come from the screen itself.
As to `O=C(/C=C/c1ccc([N+](=O)[O-])o1)Nc1cccc([S+](=O)([O-])Nc2ccccc2F)c1`, the Potency entry is “inactive”.
Turning to `COc1ccc(C2=Nn3c(nnc3-c3ccc(OC)cc3)SC2)cc1`, the “activity change, negative = inhibition” value is 2.94%.
Regarding `O=C(O)c1ccc2c(c1)C(=O)N([C@H](Cc1ccc(O)cc1)C(=O)O)C2=O`, the “activity change, negative = inhibition” value was -0.01%.
With `COc1cccc(C2=Nn3c(nnc3-c3ccc(OC)c(OC)c3)SC2)c1`, the “activity change, negative = inhibition” value was -2.16%.
Consider `CCOC(=O)c1ccc(-n2cnc3c(c2=N)C(c2cccc(OC)c2)c2c(ccc4ccccc24)O3)cc1` (centres undefined), for which the “activity change, negative = inhibition” value is 15.9%.
The same measure, in the same setting: as for `Cc1cc(N[S+](=O)([O-])c2ccc(NC(=O)Cc3ccc(Cl)nc3)cc2)no1`, the figure is -12.3%; as for `Nc1cccc(-c2ccc(NC(=O)c3cccs3)cn2)c1`, -3.82%.
As for `CC(=O)Nc1ccc(S(=O)(=O)Nc2ccc(C)c(C)c2)cc1`, the “activity change, negative = inhibition” value was 3.53%.
On the same count and under the same terms, as for `O=C(NCCc1nc2ccccc2n1CCOc1ccc(C(F)(F)F)cc1)C1CCCCC1`, the figure is 6.86%; as for `Oc1ccc(CNc2cccc(F)c2)c2cccnc12`, 13.5%; as for `Cc1ccc2nc3sc(C(=O)NC4CCC(O)CC4)cc3cc2c1` (centres undefined), -0.684%.
For `N#CN1CCC(NS(=O)(=O)c2ccc(C(F)(F)F)cc2)C1` (centres undefined), the “activity change, negative = inhibition” value was -2.58%.
`CC(C)(C)c1cccc(NC(=O)Nc2nnc(-c3ccncc3)s2)c1`: the “activity change, negative = inhibition” value was -2.11%.
Still for that read-out and setting: as for `COC(=O)c1ccc(O)c2ncc(-c3ccc(C(=O)N4CCN(C)CC4)cc3)cc12`, the figure is -5.08%; as for `N[C@H]1CCN(c2cnc3c(O)ccc(C(=O)O)c3c2)C1`, -13%; as for `Cc1cc(C)nc(NC(=S)N2CCN(c3cccc([N+](=O)[O-])c3)CC2)c1`, -21.9%.
Same read-out and setting: as for `Fc1cnc(-c2ccccc2C(F)F)nc1NCc1ccc(-c2cccnc2)cc1`, the figure is -2.09%; as for `COc1ccc(OC)c(-c2nnc(NC(=O)Nc3ccc4ccccc4c3)s2)c1`, 2.95%.
As to `O=C(Nc1cccc(C(F)(F)F)c1)c1cccs1`, the “activity change, negative = inhibition” value was 3.52%.
On the same count and under the same terms, as for `Cc1ccc(OCCn2c(CCNC(=O)c3c(F)cccc3F)nc3ccccc32)cc1`, the figure is 2.21%; as for `O=C1CCCC2=C1C(c1[nH]ncc1Cl)NC(=NCc1nccs1)N2` (centres undefined), -10.7%.
Same read-out and setting: as for `CNc1oc(-c2ccc3c(c2)OCCO3)nc1C#N`, the figure is 1.76%.
For the compound `Oc1ccc(-c2ccccc2F)c2cccnc12`, the “activity change, negative = inhibition” value was 0.779%.
In the case of `Cc1ccccc1C(=O)N1CCc2cc(-c3nc(NC(=O)Cc4ccccc4)sc3C)ccc21`, the “activity change, negative = inhibition” value was 1.5%.
Turning to `N#Cc1nc(-c2cccc3ccccc23)oc1NCC#CCOC(=O)c1cccs1`, the “activity change, negative = inhibition” value is -17.4%.
The same measure, in the same setting: the same measure for `Cc1cccc(-n2cnc3cc(C(=O)N4CCN(C)CC4)ccc32)c1`: 6.77%; for `O=S(=O)(Nc1cccc2cccnc12)c1ccccc1O`: -9.56%; for `Cc1cc(NS(=O)(=O)c2ccc(N(C)C(=O)Cc3ccc(Cl)c(Cl)c3)cc2)no1`: -10.6%.
Still for that read-out and setting: the same measure for `O=C(NCCc1nc2ccccc2n1CCO)C1CCCCC1`: -1.39%; for `FC(F)(F)c1ccccc1-c1nc(NCc2ccc(-c3ccc(Cl)cc3)cc2)c2ccccc2n1`: 4.41%; for `Cc1cc2c(s1)c1cnn(Cc3cccc(C(F)(F)F)c3)c(=O)c1n2C`: 5.12%.
Still for that read-out and setting: as for `Cn1c2ccsc2c2ncn(Cc3ccc(F)cc3)c(=O)c21`, the figure is -1.3%; as for `NC(=O)C1CCN(c2ncc(-c3ccc4c(c3)OCCO4)s2)CC1`, 1.43%; as for `N#Cc1nc(Nc2ccccc2)nc(NC2CCCC2)n1`, -2.22%.
In the case of `O=C(O)c1ccc(S(=O)(=O)N[C@H](Cc2ccc([N+](=O)[O-])cc2)C(=O)O)cc1`, the “activity change, negative = inhibition” value is 0.618%.
Consider `O=C1C2=C(CN1c1ccccc1)NC(Nc1nc3ccccc3o1)=NC2c1ccccc1Cl` (centres undefined), for which the “activity change, negative = inhibition” value is -1.61%.
With `COC(=O)c1ccccc1NC(=O)c1ccc(C#N)cc1`, the “activity change, negative = inhibition” value is -2.51%.
The same measure, in the same setting: the same measure for `COc1ccc(NC(=O)c2cccnc2C)cc1S(=O)(=O)Nc1ccc(Br)cc1`: -1.18%; for `Cc1cnc(-c2ccccc2C(F)F)nc1NCC1CN(c2cnccn2)C1`: 0.273%.

These data come from PubChem BioAssay (NCATS).
